Assay results from PubChem BioAssay AID1963317 (National Center for Advancing Translational Sciences (NCATS), 2024).
Inconclusive results are not listed. A call without a number means that no potency is given here. Calls of active or inactive are those of the source. The call rests on the fitted dose curve.

molecular target: Tyrosine-protein kinase ABL1 (Homo sapiens) (UniProt P00519); assay: ABL1 kinase (ABL1-N-HiBiT) enzymatic inhibition screen - Functional assay; settings: luminescence; series mostly up to 57.5 µM
Excerpt: National Center for Advancing Translational Sciences (NCATS),
National Institute of Health (NIH), Maryland
Discovery and optimization of novel protein-binding ligands underlies many of the methods and applications of biology, drug discovery, clinical diagnostics, and environmental toxicology. Assays for detecting the interaction of, for example, a molecule with a macromolecular target also referred to here as the target of interest (TOI) is dependent on a compatible output technology. Depending on the nature and knowledge surrounding the TOI, whether a receptor, enzyme, regulatory subunit or scaffold, or a sequence-defined nucleic acid folded into a complex tertiary structure, assay strategies can vary widely.
Here we exploit ligand-biased changes in the structural dynamics of the target protein to control reporter alpha complementation allowing a non-competitive, non-functional, non-separation measure of ligand-target interaction.
Using a chemical library of >1,200 compounds enriched for scaffolds known to be associated with the inhibition of firefly luciferase (FLuc) activity (PubChem AIDs 2309) we first illustrate and compare the Structural Dynamics Response (SDR) assay vs. the standard functional FLuc enzyme assay (2). Secondly, we show the specificity and sensitivity of the SDR for the Abelson tyrosine kinase (ABL1) compared to the serine/threonine protein kinase A, using an enriched chemical library of 128 compounds selected, in part, for activity annotated with ABL1 kinase activity using the Pharos database (3).
(1) A. S. Dixon et al., NanoLuc Complementation Reporter Optimized for Accurate Measurement of Protein Interactions in Cells.
Chemistry & Biology, 19, 1060 - 1072 (2012).
(3) K. J. Kelleher et al., Pharos 2023: an integrated resource for the understudied human proteome. Nucleic Acids Res 51, D1405-D1416 (2023).
PROTOCOL TABLE (as described by Inglese J, Shamu CE and Guy RK. 2007)
SEQUENCE No. (e.g., 1, 2, 3, etc.); […] (e.g., C. elegans, Compounds, Incubation, Read, etc.); VALUE and DESCRIPTION.
1. Reagent. Dispense 4 uL ABL1-N-HiBiT enzyme per well at a final enzyme concentration of 10 nM in buffer with 87.5 uM ATP (functional assay) into columns 2-48 of four replicate Greiner 1536-well white, solid bottom high base, medium plates per assay. Dispense respective buffer without enzyme at 4 uL/well in column 1 of assay plates using BioRaptr 2.
2. Compounds. Library compounds added at 23 nL/well by pin transfer. DMSO neutral control and imatinib positive control added at 25 nL/well, transfer by Mosquito dispenser.
3. Incubation. Incubate enzyme and compounds at room temperature for 30 min, protected from light.
4. Reagent. (Functional assay) Transfer 25 nL of abltide peptide substrate to each well of four replicate kinase assay plates with Mosquito dispenser.
5. Incubation. (Functional assay) Kinase enzyme incubated with peptide substrate for 3 h at room temperature, protected from light.
6. Reagent. (Functional assay) Add 4 uL/well of Kinase-Glo Plus reagent (Promega) to kinase activity assay plates, in the presence of ATP.
7. Detector. (Functional assay) Luminescence measured using CCD-based camera (ViewLux) with settings as follows: Exposure, 1 sec; Gain, High; Speed, Slow; Binning, 2X.
Inglese J, Shamu CE and Guy RK, Reporting data from high throughput screening of small molecule libraries, Nature Chemical Biology, 2007, 3(8): 438-441. doi.org/10.1038/nchembio0807-438.

Sequence of Tyrosine-protein kinase ABL1 (Homo sapiens) (P00519 whole entry, looked up): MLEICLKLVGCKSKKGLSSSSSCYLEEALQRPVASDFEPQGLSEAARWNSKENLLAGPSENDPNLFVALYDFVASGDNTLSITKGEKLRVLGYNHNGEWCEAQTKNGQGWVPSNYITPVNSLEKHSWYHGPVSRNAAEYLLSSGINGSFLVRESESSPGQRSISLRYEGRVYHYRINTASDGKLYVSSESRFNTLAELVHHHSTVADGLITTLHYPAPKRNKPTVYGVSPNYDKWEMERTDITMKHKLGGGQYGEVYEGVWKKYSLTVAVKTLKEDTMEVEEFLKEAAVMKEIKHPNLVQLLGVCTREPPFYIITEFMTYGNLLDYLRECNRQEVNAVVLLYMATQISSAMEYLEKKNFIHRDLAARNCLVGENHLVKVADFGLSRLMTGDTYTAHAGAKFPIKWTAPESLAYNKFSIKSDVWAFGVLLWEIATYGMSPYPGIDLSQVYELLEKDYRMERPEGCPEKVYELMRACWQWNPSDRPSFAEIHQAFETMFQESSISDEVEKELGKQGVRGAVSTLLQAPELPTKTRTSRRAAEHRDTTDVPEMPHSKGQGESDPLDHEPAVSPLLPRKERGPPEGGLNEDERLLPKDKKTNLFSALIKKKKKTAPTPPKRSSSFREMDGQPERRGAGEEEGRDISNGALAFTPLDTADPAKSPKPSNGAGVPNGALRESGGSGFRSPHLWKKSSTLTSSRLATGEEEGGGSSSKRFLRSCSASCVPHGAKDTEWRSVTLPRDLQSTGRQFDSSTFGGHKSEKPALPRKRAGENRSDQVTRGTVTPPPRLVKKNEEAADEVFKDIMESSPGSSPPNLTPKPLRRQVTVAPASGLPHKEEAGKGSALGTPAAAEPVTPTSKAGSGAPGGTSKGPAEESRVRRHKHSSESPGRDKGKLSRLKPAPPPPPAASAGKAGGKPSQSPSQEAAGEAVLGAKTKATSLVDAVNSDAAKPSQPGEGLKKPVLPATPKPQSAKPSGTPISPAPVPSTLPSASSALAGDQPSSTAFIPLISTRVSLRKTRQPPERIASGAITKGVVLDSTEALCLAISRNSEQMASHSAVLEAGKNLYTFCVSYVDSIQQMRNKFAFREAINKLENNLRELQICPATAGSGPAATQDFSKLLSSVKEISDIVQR

| SMILES | Potency |
| --- | --- |
| COc1cc2nccc(Oc3ccc(NC(=O)Nc4ccc(F)cc4F)c(F)c3)c2cc1OC | 1930 nM (active) |
| O=C(NOCC(O)CO)c1cc(Br)c(F)c(F)c1Nc1ccc(I)cc1F (stereo not given) | inactive |
| COc1cc(N2CCN(C)CC2)ccc1Nc1nc(N)c(C(=O)c2c(Cl)cccc2Cl)s1 | inactive |
| C=CC(=O)N1CCC(Oc2cc3c(Nc4ccc(Cl)c(Cl)c4F)ncnc3cc2OC)CC1 | inactive |
| CC(C)CCN1c2nc(Nc3cc(F)c(O)c(F)c3)ncc2N(C)C(=O)C1C (stereo not given) | inactive |
| Cc1ccc(C(=O)Nc2ccc(CN3CCN(C)CC3)c(C(F)(F)F)c2)cc1C#Cc1cnc2[nH]ncc2c1 | 11.2 nM (active) |
| COc1ccc(-n2c(SCC#N)nc3sc4c(c3c2=O)CCCC4)cc1 | inactive |
| Cc1ccc(-n2nc(C(C)(C)C)cc2NC(=O)NCc2cc(F)ccc2Oc2ccc3c(cnn3CCO)c2)cc1 | 1260 nM (active) |
| COc1cc(NC(=O)c2cccc(-n3cc(NC(=O)Nc4cccc(C)c4)cn3)c2)cc(OC)c1OC | inactive |
| CC(C)(C)n1nc(-c2cccc3ccccc23)c2c(N)ncnc21 | inactive |
| Cc1cc(Nc2ncc3c(n2)N(C)C(=O)N(c2cc(NC(=O)c4cccc(C(F)(F)F)c4)ccc2C)C3)n(C)n1 | 141 nM (active) |
| Cc1ccc(C(=O)Nc2ccc(Oc3cc4cnn(C)c4cc3-c3cn[nH]c3)c(F)c2)c(=O)n1-c1ccc(F)cc1 | inactive |
| CN1CCN(CCOc2cc(OC3CCOCC3)c3c(Nc4c(Cl)ccc5c4OCO5)ncnc3c2)CC1 | 217 nM (active) |
| Cc1cc(C)c(/C=C2\C(=O)Nc3ccccc32)[nH]1 | inactive |
| Cc1ccccc1-n1c([C@H](C)Nc2nc(N)nc3nc[nH]c23)nc2cccc(C)c2c1=O | inactive |
| O=C(O)C1(Cc2cccc(Nc3nccs3)n2)CCC(Oc2cccc(Cl)c2F)CC1 (stereo not given) | 1030 nM (active) |
| CC[C@@](C)(Nc1ccnc(-c2c[nH]c3ncccc23)n1)C(=O)NCC(F)(F)F | 7060 nM (active) |
| COc1cc2ncnc(Oc3cccc(NC(=O)Nc4cc(C(C)(C)C(F)(F)F)on4)c3)c2cc1OC | 2500 nM (active) |
| O=C(NCCO)c1cccc(-c2cc(Nc3ccc(OC(F)(F)F)cc3)ncn2)c1 | inactive |
| O=S(=O)(/N=C/c1c(O)ccc2ccccc12)c1cccs1 | inactive |

| SMILES | Potency |
| --- | --- |
| CC1(C)OCCn2c1nc1c(N3CCOCC3)nc(-c3cnc(N)nc3)nc12 | inactive |
| CCN1C(=O)CNc2ncc(-c3ccc(-c4ncn[nH]4)nc3C)nc21 | inactive |
| Cc1sc2c(c1C)C(c1ccc(Cl)cc1)=N[C@@H](CC(=O)Nc1ccc(OCCOCCOCCOCCNc3cccc4c3C(=O)N(C3CCC(=O)NC3=O)C4=O)cc1)c1nnc(C)n1-2 (stereo not given in full) | inactive |
| O=c1cc(N2CCOCC2)nc2c3ccccc3ccn12 | inactive |
| CCCCNc1ncc2c(-c3ccc(S(=O)(=O)N4CCOCC4)cc3)nn(C3CCC(O)CC3)c2n1 (stereo not given) | 7480 nM (active) |
| Cc1c(Cl)cccc1S(=O)(=O)Nc1nc(NCCc2ccccc2)nc2c1CN(Cc1ccccc1)CC2 | inactive |
| CC(C)(NS(=O)(=O)c1ccc2c(Cl)cnc(N=C(N)N)c2c1)C(=O)O | inactive |
| Nc1nc(Nc2ccc(S(N)(=O)=O)cc2)n(C(=S)Nc2c(F)cccc2F)n1 | 4720 nM (active) |
| Cc1[nH]nc2ncc(C(=O)N3CCC[C@H]3c3ccc(Cl)cc3)cc12 | inactive |
| CCCCCCCCCCCCc1ccc(S(=O)(=O)Nc2nncs2)cc1 | inactive |
| CCn1nc(C2CCN(C(=O)CCO)CC2)nc1-c1cnc(N)c(-c2nnc(C(C)(C)C)o2)n1 | inactive |
| CNC(=O)c1ccccc1Nc1nc(Nc2ccc(N3CCOCC3)cc2OC)ncc1Cl | inactive |
| COc1cc2ncnc(-n3nc(-c4ccccn4)nc3N)c2cc1OC | 1060 nM [activator] (active) |
| Cc1ccc(NC(=O)N2CCN(c3nc(N)nc4sc(-c5cccnc5)nc34)CC2)cc1 | inactive |
| CO[C@H]1/C=C/O[C@@]2(C)Oc3c(C)c(O)c4c(O)c(c(/C=N\N5CCN(C6CCCC6)CC5)c(O)c4c3C2=O)NC(=O)/C(C)=C\C=C\[C@H](C)[C@H](O)[C@@H](C)[C@@H](O)[C@@H](C)[C@H](OC(C)=O)[C@@H]1C | inactive |
| Cn1cc(-c2cc3c(N4CCN(c5ncc([C@@](C)(N)c6ccc(F)cc6)cn5)CC4)ncnn3c2)cn1 | 12900 nM (active) |
| O=C(Nc1ccc(OC(F)(F)F)cc1)c1sccc1NCc1ccnc2ccccc12 | inactive |
| Cn1ncc(NC(=O)c2nc(-c3c(F)cccc3F)sc2N)c1N1CC[C@@H](N)[C@H](F)CC1 | inactive |
| O=C1CCC(N2C(=O)c3ccccc3C2=O)C(=O)N1 (stereo not given) | inactive |
| C[C@@H](NC(=O)c1ncnc(N)c1Cl)c1ncc(C(=O)Nc2cc(C(F)(F)F)c(Cl)cn2)s1 | 6290 nM (active) |
